Assay in all cases: NCI-60 one-dose screen, 48 h (100 = growth as untreated, 0 = no growth, -100 = all killed)
Conditions in all cases: 10 µM unless noted

Assay [1] deals with SK-MEL-2 melanoma.
The subject of assay [2] is EKVX NSCLC.
Assay [3] deals with SN12C renal.
In assay [4] the test system is UO-31 renal.
The test system of assay [5] is ACHN renal.
For assay [6], the system named is CAKI-1 renal.
In assay [7] the test system is A498 renal.
The test system of assay [8] is CCRF-CEM leukemia.
In assay [9] the test system is MOLT-4 leukemia.
The subject of assay [10] is SR leukemia.
The subject of assay [11] is RPMI-8226 leukemia.
The subject of assay [12] is OVCAR-8 ovarian.
The test system of assay [13] is OVCAR-5 ovarian.
Assay [14] relates to OVCAR-4 ovarian.
Assay [15] deals with SK-OV-3 ovarian.
Assay [16] deals with IGROV1 ovarian.
Assay [17] concerns OVCAR-3 ovarian.
For assay [18], the system named is HS 578T breast.
Assay [19] relates to NCI/ADR-RES ovarian.
In assay [20] the test system is TK-10 renal.

Molecules are shown by their SMILES. The panel holds about 83,000 compounds, 20% with a hit somewhere; the sample as a whole holds those more often.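 Values shown are percent growth following 48 h exposure of cells in 96-well plates to a single concentration of compound; below 10 was considered active.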 Values without a mark were called inactive. The source made the active and inactive calls.

As for `c1ccc(Cn2cc(-c3nc4ccccc4s3)c3cccnc32)cc1`, the growth was 102% in assay [1]; 80.5% in assay [2]; 94.5% in assay [3]; 76.7% in assay [4]; 105% in [5]; 92.9% in assay [6]. The growth in [7] is 104%; in assay [8], 112%; in [9], 105%; in [10], 112%; in assay [11] it was 99.9%; in assay [12] it was 106%. For the same molecule, the growth in [13] was 103%; in [14] it was 90.9%; in assay [15] it was 96.1%; in assay [16], 94.3%; in [17] it was 95.6%; in [18], 110%. Further, the growth in assay [19] was 98.6%.

Consider `CC1(C)CC[C@]2(C(=O)Nc3ccccn3)CC[C@]3(C)C(=CC[C@@H]4[C@@]5(C)C/C(=C/c6cccnc6)C(=O)C(C)(C)[C@@H]5CC[C@]43C)[C@H]2C1`, for which the growth in assay [1] is 63.9%; in assay [2], 42.5%; in assay [3], 32.6%; in assay [4] it was 37.4%; in assay [20] it was 68.9%; in [5], 26.5%. For the same molecule, the growth is 39.9% in assay [7]; 20.9% in assay [8]; 13.2% in assay [9]; 13.3% in [11]; 29.3% in [12]; 56.4% in assay [13]. The growth is 26.7% in assay [14]; 74% in [15]; 52.8% in assay [16]; 35.4% in assay [17]; 63.4% in assay [18]; 42.2% in assay [19].

Turning to `CN(C)[C@@H]1C(=O)C(C(=O)NCc2nc3[nH]cnc(=S)c3[nH]2)=C(O)[C@@]2(O)C(=O)C3=C(O)c4c(O)cccc4[C@@](C)(O)[C@H]3C[C@@H]12`, the growth was 13.1% in assay [1]; 88.8% in assay [2]; 87.8% in [3]; 47.4% in assay [4]; 22.7% in assay [20]; 74% in assay [5]. Also, the growth in assay [7] is 101%; in [8], 14.1%; in assay [9], 12.9%; in assay [10], 12.5%; in assay [12], 7.48% (active); in assay [13], 36.3%. The growth is 39.8% in [14]; 19.9% in assay [15]; 12.5% in [16]; 38.7% in [17]; 73.5% in [18]; 30.5% in assay [19].

On to `OC(COc1cccc2ccccc12)CN1CCN(c2ccccc2Cl)CC1` (stereo not given), for which the growth was 44.6% in assay [1]; 102% in [2]; 105% in [3]; 85.1% in [4]; 100% in [20]; 102% in assay [5]. Besides, the growth in [7] was 90%; in assay [9], 107%; in [10], 78.3%; in assay [12] it was 98.4%; in [13], 85.3%; in [14], 92.7%. Also, the growth in [15] is 89.2%; in assay [16], 117%; in assay [17], 101%; in assay [18], 107%; in assay [19], 89.4%.

Take `O=C1c2ccccc2OC=C(c2ccccc2)N1CCCCNc1ccc(S(=O)(=O)Nc2ncccn2)cc1`: the growth is 99.1% in [1]; 90% in assay [2]; 99.1% in assay [3]; 85.7% in assay [4]; 96.6% in [20]; 100% in assay [5]. The growth in [7] is 80.2%; in assay [8] it was 75.6%; in assay [10] it was 78.9%; in assay [11], 83.2%; in assay [12], 92.2%; in assay [13], 105%. The growth was 106% in assay [14]; 96.6% in assay [15]; 104% in assay [16]; 104% in [17]; 92.8% in assay [18]; 98.6% in [19].

With `COc1cc(CNc2oc(-c3ccccc3)c(-c3ccccc3)c2C#N)cc(CN2CCN(C)CC2)c1O`, the growth in assay [1] is 82.4%; in assay [2], 65.6%; in assay [3], 77.4%; in assay [4] it was 51.5%; in assay [20], 91.9%; in assay [5] it was 65.7%. Also, the growth is -7.97% (active) in assay [7]; 45.6% in assay [8]; 2.73% (active) in [11]; 94.5% in assay [12]; 63.8% in assay [13]; 55% in [14]. The growth in assay [15] was 95.9%; in assay [16], 71.2%; in assay [17] it was 80.2%; in [18], 70.5%; in assay [19] it was 75.3%.

Turning to `CCOC(=O)n1cc(-c2nonc2-c2cn(C)c3ncccc23)c2cc(F)ccc21`, the growth in [1] was 92.8%; in assay [2] it was 67.3%; in [3] it was 79.8%; in [4], 57.5%; in assay [5], 74.9%; in [6] it was 54.8%. The growth is 94.8% in assay [7]; 85% in [8]; 66.7% in assay [9]; 84% in assay [10]; 58.3% in assay [11]; 84.5% in assay [12]. In addition, the growth is 87.7% in assay [13]; 55.3% in assay [14]; 85.8% in assay [15]; 56.3% in [16]; 77.6% in assay [17]; 79.4% in assay [18]. The growth in assay [19] is 74%.

Turning to `Cn1cc(-c2nonc2-c2cn(C)c3ccc(F)cc23)c2ccccc21`, the growth is 30.6% in [1]; 47.6% in assay [2]; 33.8% in assay [3]; 26.9% in [4]; 38.7% in assay [5]; 26.2% in [6]. Besides, the growth in assay [7] is -2.88% (active); in assay [8], 14.9%; in [9] it was 15.9%; in [10], 31.3%; in assay [11] it was 13.5%; in assay [12] it was 28.5%. Also, the growth was 41.5% in [13]; 41.6% in assay [14]; 41.5% in assay [15]; 24.6% in assay [16]; -18.9% (active) in assay [17]; 3.84% (active) in [18]. The growth in [19] is 4.44% (active).
